Bioassay records deposited in PubChem by Sanford-Burnham Center for Chemical Genomics.
CYP2C19 activ: human CYP2C19 activators, primary screen, biochemical, luminescence. 96,000 tested, under 10 active. activation factor at 5 µM. recombinant CYP2C19, luciferin-H EGE luminescence; hits give high values; 0 = fully inhibited enzyme, 1 = untreated enzyme. Cytochrome P450 2C19 (Homo sapiens), P33261;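 active = activation factor of at least 2 at 5 µM in the primary screen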;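 note: 0 = wells with 2.5 mM tranylcypromine and 1 = vehicle-only wells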
Target sequence (P33261 whole entry, looked up): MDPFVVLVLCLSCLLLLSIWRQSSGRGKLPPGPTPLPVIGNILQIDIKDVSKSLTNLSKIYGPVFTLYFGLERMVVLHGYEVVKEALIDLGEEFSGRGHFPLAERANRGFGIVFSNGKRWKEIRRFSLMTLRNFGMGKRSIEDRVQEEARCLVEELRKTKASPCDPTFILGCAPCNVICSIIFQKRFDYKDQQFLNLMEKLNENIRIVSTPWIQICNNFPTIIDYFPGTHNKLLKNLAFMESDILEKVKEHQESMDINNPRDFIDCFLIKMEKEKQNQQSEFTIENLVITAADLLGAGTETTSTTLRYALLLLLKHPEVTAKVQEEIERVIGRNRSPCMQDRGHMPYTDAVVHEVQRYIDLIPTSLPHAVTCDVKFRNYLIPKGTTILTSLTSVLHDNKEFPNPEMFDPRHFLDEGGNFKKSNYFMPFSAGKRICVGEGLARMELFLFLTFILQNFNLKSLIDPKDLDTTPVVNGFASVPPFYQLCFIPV
CYP2C19 inhib: blockers of cytochrome P450 2C19 activity – biochemical, luminescence, ADME assay, primary screen | CYP2C19 Supersomes, luciferin-H EGE luminescence, 30 min | AID 778, 2007 | hit rate 21% among 96,000 | inhibition, % at 5 µM | P33261;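 active = CYP2C19 inhibition above a set limit at 5 µM in the primary screen, cut at about 50% in these data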;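 note: plate controls were negative control wells for no effect and 2.5 mM tranylcypromine positive control for full effect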
CD11b adhes enh: enhancers of CD11b/CD18 adhesion to fibrinogen, primary screen, K562 cells, luminescence | Integrin beta-2 (Homo sapiens) + Integrin alpha-M (Homo sapiens), P05107+P11215 | hit rate 0.07% among 93,000 | ATPlite luminescence | activation, % at 10 µM;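 active = 10 µM primary screen giving 50% or more activity, confirmed by 40% or more on retest at that dose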
Mac1 fbg inh: inhibitors of CD11b/CD18 adhesion to fibrinogen, primary screen, K562 cells, luminescence. inhibition, % at 10 µM. hit rate 0.54% among 93,000. AID 1497, 2009. Integrin beta-2 (Homo sapiens) + Integrin alpha-M (Homo sapiens), P05107+P11215. ATPlite luminescence; Mn2+ added to activate the integrin;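 active = primary inhibition of 50% or more at 10 µM, then 40% or more on retest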
CYP2C9 activ: human CYP2C9 activators, primary screen, biochemical, luminescence. activation factor at 5 µM. Cytochrome P450 2C9 (Homo sapiens), P11712. recombinant CYP2C9, luciferin-H conversion; hits give high values; factor 1 = untreated enzyme, 0 = blocked. hit rate 1.4% among 96,000;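 active = activation factor of 2 or more for CYP2C9 at a 5 µM dose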;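 note: 0 = sulfaphenazole-blocked wells and 1 = vehicle-only wells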
CYP2C9 inhib: blockers of cytochrome P450 2C9 activity – biochemical, luminescence, ADME assay, primary screen. hit rate 20% among 96,000. CYP2C9 Supersomes, luciferin-H conversion. inhibition, % at 5 µM. P11712;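 active = blocking of liver enzyme CYP2C9 beyond about 50% at 5 µM, limit read from the data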
* marks the source's active call; other numbers are inactive results; / = not tested or not shown. An excerpt weighted towards active compounds, which were near 28% of everything screened.

SMILES	CYP2C19 activ	CYP2C19 inhib	CD11b adhes enh	Mac1 fbg inh	CYP2C9 activ	CYP2C9 inhib
C=CCSc1n[nH]c2nc3c(c(=O)n12)C1(CCCC1)Cc1ccccc1-3	1.1	-12	-4	-3	0.8	22
COc1cccc(C2CC(=O)Nc3cc(OC)c(OC)c(OC)c32)c1OC (stereo unspecified)	0.4	63*	-2	-28	0.5	47
CC(C)CCn1cnc2c(cnn2-c2ccc(Cl)cc2)c1=O	0.7	32	-2	-1	0.3	71*
CCC1(O)c2ccccc2-c2ncccc21 (stereo unspecified)	1	5	-2	16	1	-4
CCOC(=O)N1CCC(n2c(SCC(=O)N3CCCC3)nc3ccccc3c2=O)CC1	0.8	21	/	/	0.6	39
COC(=O)c1ccc(CSc2nc3c(c(=O)n2-c2ccc(Br)cc2)SCC3)o1	0.1	90*	4	2	0.1	92*
Cc1cccc(OCc2nnc(SCc3cc(=O)n4cc(Br)ccc4n3)o2)c1	0.1	92*	-6	-12	0.1	90*
CSc1nc(N2CCOCC2)c2c3c(sc2n1)CCCC3	0.9	9	4	2	0.5	48
Cc1nn(C(C)(C)C)c(OC(=O)C2CCCC2)c1S(=O)(=O)c1ccccc1	1	-4	/	/	0.5	49
S=c1[nH]nc(COc2ccccc2)n1/N=C/C(Cl)=C/c1ccccc1	0.9	14	/	/	0.6	39
COC(=O)c1ccccc1NC(NC(=O)c1ccco1)C(=O)c1ccc(C)cc1 (stereo unspecified)	0.8	18	0	-2	0.4	58*
Cc1ccc(NC(=O)N2C(=O)C3(OCCO3)c3ccccc32)cc1	0.4	60*	0	-17	1	-4
O=C(Cc1ccccc1)Nc1cccc(N2CCCC2)c1	0.7	26	/	/	0.2	77*
CC(C)C(O)P(=O)(OCc1ccccc1)c1ccc(N(C)C)cc1 (stereo unspecified)	0.5	54*	-6	2	0.9	5
COC(=O)CSc1nc2c(c(-c3ccco3)c1C#N)CCCC2	0.9	11	0	-22	1.3	-30
O=C(COc1ccccc1)N1CCN(C(=O)c2ccco2)CC1	0.6	35	1	6	0.8	18
CCOC(=O)N1CCN(c2nc(C)cc(C(F)(F)F)n2)CC1	0.3	66*	6	-20	0.6	41
CCn1c(SCC(=O)Nc2nc(C)cs2)nnc1-c1ccco1	0.6	38	7	-19	1	3
CCOC(=O)N1CCC(n2c(SCC(=O)Nc3ccccc3OC)nc3ccccc3c2=O)CC1	0.1	90*	1	5	0	95*
O=C(NCc1cccnc1)Nc1cccc(NC(=O)NCc2cccnc2)c1	0.9	6	-1	0	0.9	14
COc1cc2c(cc1OC)C(C(=O)NCC1COc3ccccc3O1)C(c1cccnc1)N(C)C2=O (stereo unspecified)	0.8	17	2	-36	1	-3
CCOC(=O)c1cc2occc2n1CC(=O)Nc1ccc(OC)cc1OC	0.6	37	1	-10	0.6	37
COc1ccc2[nH]c(=O)c(CN(C(=O)c3ccco3)C3CCCCC3)cc2c1	0.9	15	-4	8	0.7	29
N#CCCn1ncn(-c2ccccc2)c1=S	1	2	-2	-4	0.8	16
CC(=O)NCCN1C(=O)C2C3c4ccccc4C(c4ccccc43)C2C1=O (stereo unspecified)	0.6	43	-3	3	1	2
SMILES	CYP2C19 activ	CYP2C19 inhib	CD11b adhes enh	Mac1 fbg inh	CYP2C9 activ	CYP2C9 inhib
CN1CCN(/N=C/c2cccc(Cl)c2Cl)CC1	/	/	-4	-2	/	/
Cc1ccc(N(CC(N)=O)C2SC(=O)N(Cc3ccccc3)C2=O)cc1 (stereo unspecified)	0.6	42	-4	1	1	0
O=C(C1CCN(S(=O)(=O)c2ccc(F)cc2)CC1)N1CCOCC1	0.8	20	0	1	1.1	-8
Cc1c(Br)cc(C(=O)NC2CCCCC2)c(C)c1C	1.1	-8	/	/	1.4	-36
O=C(NC1CCS(=O)(=O)C1)c1cccc(S(=O)(=O)N2CCCCC2)c1 (stereo unspecified)	1	-2	2	-7	1	-1
COc1ccc2cc(C(=O)NC3CCCCC3)c(=O)oc2c1	0	96*	46	0	0.3	70*
O=C(CSc1nc(-c2ccco2)cc(C(F)(F)F)n1)NCCCn1ccnc1	0.1	91*	2	16	0	96*
CCCS(=O)(=O)N1CCN(Cc2ccccc2OCC)CC1	0.2	75*	-2	-7	1	4
N#CC1=C(O)C(c2ccccc2)n2c1nc(=O)c1ccccc12 (stereo unspecified)	0.9	12	-1	-8	0.6	42
CCCS(=O)(=O)N1CCCC(C(=O)N2CCC(Cc3ccccc3)CC2)C1 (stereo unspecified)	0.3	69*	13	-33	0.5	51*
Cn1cnnc1SC(C(=O)c1ccccc1)c1ccccc1 (stereo unspecified)	0.2	81*	-2	-4	1	-4
COc1cc(-c2nnc(-c3ccc(S(=O)(=O)c4ccccc4)cc3)o2)cc(OC)c1OC	0.4	61*	-5	-1	0.4	61*
CCOC(=O)c1sc(NC(=O)CSc2nc3ccccc3o2)c(C(=O)OCC)c1C	/	/	-2	0	/	/
O=C(COc1ccc(Cl)cc1)Nc1ccc(Cl)cn1	0.3	68*	-4	-1	0.8	20
Cc1cccc(NC(=O)CSc2nc3ccccc3o2)c1	0.3	69*	0	34	1.1	-15
Cc1[nH][nH]c(=O)c1C(c1ccc(-c2ccc(Cl)c(Cl)c2)o1)c1c(C)[nH][nH]c1=O	0.4	59*	-2	-12	0.9	11
CCn1c(CSc2nnc(C)n2-c2ccccc2)nc2cc(S(=O)(=O)N(C)C)ccc21	1	-2	1	-1	0.3	66*
O=C(O)CCc1nnc2n(Cc3ccc(F)cc3)c(=O)c3ccccc3n12	1	-2	-3	-15	1	-1
CCS(=O)(=O)N1CCCC(C(=O)NCCN(C)Cc2ccccc2)C1 (stereo unspecified)	1	-1	/	/	1	0
CCN(CC)S(=O)(=O)c1cccc(C(=O)OCC(=O)C23CC4CC(CC(C4)C2)C3)c1	1	-2	-3	43	0.3	74*
CC1=CC(C)(C)N2C(=O)C3(SCC(=O)N3c3ccc(F)cc3)c3cc(C)cc1c32 (stereo unspecified)	0.5	48	1	14	0.4	63*
CN(CC(=O)N1CCCc2c1c(=O)oc1ccc(O)cc21)Cc1ccccc1	0	96*	1	12	0.3	67*
COc1ccc(S(=O)(=O)Nc2nc(C(F)(F)F)cs2)cc1	0.6	35	-5	1	0	98*
